Hit rate of the full screen: of about 400,000 compounds, about 2,100 (0.53%) were called active. Not shown: some 14% with an inconclusive outcome. No rule for the calls is given here. The sample as a whole holds a higher share of actives than the screen did.

Sequence of Ataxin-2 (Homo sapiens) (Q99700 whole entry): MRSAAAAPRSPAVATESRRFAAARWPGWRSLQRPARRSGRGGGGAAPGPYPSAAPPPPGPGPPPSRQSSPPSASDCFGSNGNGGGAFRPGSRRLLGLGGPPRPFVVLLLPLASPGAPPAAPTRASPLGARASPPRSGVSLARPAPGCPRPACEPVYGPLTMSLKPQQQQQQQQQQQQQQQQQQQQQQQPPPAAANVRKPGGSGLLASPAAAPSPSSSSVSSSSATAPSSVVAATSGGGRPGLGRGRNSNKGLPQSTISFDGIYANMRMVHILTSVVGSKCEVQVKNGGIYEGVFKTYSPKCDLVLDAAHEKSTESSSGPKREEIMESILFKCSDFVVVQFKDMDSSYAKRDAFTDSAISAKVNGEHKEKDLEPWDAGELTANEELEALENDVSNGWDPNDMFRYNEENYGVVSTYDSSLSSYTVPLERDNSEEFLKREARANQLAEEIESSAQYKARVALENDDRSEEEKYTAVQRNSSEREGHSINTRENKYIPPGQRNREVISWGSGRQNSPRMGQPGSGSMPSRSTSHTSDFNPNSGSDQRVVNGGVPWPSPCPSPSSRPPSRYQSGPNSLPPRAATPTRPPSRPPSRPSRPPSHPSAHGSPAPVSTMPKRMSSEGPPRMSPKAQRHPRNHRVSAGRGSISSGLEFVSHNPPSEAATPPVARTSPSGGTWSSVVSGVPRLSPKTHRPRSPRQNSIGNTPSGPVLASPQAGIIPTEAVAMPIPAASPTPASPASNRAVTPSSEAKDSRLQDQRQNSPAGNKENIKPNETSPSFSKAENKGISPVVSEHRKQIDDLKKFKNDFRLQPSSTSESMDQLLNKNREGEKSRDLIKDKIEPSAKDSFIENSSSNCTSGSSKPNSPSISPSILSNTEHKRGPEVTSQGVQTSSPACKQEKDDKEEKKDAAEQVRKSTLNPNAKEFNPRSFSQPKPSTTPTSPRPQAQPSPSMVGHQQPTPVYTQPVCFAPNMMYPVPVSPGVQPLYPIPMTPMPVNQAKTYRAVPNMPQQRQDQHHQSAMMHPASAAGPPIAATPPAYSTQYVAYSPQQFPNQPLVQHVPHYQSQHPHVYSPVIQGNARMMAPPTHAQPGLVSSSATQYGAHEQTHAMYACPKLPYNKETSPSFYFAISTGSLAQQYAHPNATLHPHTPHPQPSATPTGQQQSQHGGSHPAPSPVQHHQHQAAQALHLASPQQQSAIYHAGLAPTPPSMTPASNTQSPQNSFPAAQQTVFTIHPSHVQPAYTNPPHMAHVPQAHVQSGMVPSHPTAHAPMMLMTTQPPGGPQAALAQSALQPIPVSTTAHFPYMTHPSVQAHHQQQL

The test addresses Ataxin-2 (Homo sapiens) (UniProt Q99700). In words: qHTS for Inhibitors of ATXN expression. The format is functional. A general note: In qHTS, concentration-response curves come from the screen itself.
As for `Cc1ccc(OCC(=O)Nc2ccc(CN3CCOCC3)cc2)cc1C`, the Potency entry was “inactive”.

As to `Cc1ccccc1NC(=O)c1nc(S(C)(=O)=O)ncc1Cl`, the Potency entry was “inactive”. With `COc1ccc(C(=O)N2CCNC(=O)C2CC(=O)Nc2ccc(C)cc2)cc1` (stereo not drawn), the Potency entry was “inactive”. Consider `COc1ccc(C2CC(c3cccs3)=NN2c2ccc(C=O)cc2)cc1` (stereo not drawn), for which the Potency result was “inactive”.

For the compound `COc1cccc(/C=N/NC(=O)NC2CCCCC2)c1O`, the Potency result was “inactive”. Turning to `CCn1nc(-c2ccccc2)c2nc3ccccc3nc21`, the Potency result was “inactive”.

`O=c1c2sccc2nc(SCc2cc(=O)n3cc(Br)ccc3n2)n1Cc1ccccn1`: the Potency result is “inactive”. With `CN1C2=CC=CC=CC2=[N+](C)C12C=CC(=[N+]([O-])[O-])C=C2[N+](=O)[O-]` (stereo not drawn), the Potency is 20 µM (active). For `O=c1c(-c2nc3ccccc3s2)cccn1Cc1ccccc1` the value was “inactive”.

As to `COc1ccc(CN2C(=O)c3cccnc3C2=O)cc1S(=O)(=O)N1CCOc2ccc(C)cc21`, the Potency result was “inactive”. For `N=c1n(Cc2ccccc2)c2ccccc2n1CC(O)COc1ccc(Cl)cc1Cl` (stereo not drawn) the value was 37.7 µM (active).

For `CCn1nc(NC(C)=O)c2cc3ccc(C)cc3nc21`, the Potency result was “inactive”. For the compound `CC(=O)c1c(C)oc2ccc(N(C(C)=O)S(=O)(=O)c3ccc(Cl)c([N+](=O)[O-])c3)cc12`, the Potency was 31.6 µM (active).

For the compound `Cc1ccc(N2C(=O)C(Cl)=C(N3CCCCCC3)C2=O)c(C)c1`, the Potency result is “inactive”. Take `COCCNC(=O)c1c(N)n(CCCn2ccnc2)c2nc3ccccc3nc12`: the Potency entry is “inactive”.

Consider `CCC(C)n1c(=N)c(C(=O)NC2CCCC2)cc2c(=O)n3ccccc3nc21` (stereo not drawn), for which the Potency result was “inactive”. As to `CC(C)(C)[S+]([O-])N1Cc2cc(C(=O)NCc3ccc4c(c3)OCO4)nc(-c3cccc(-c4cc5ccccc5o4)c3)c2[C@@H]1CCO` (stereo partly drawn), the Potency is 31.6 µM (active). Under `O=C(NC1CCS(=O)(=O)C1)c1cc2c(=O)n3ccccc3nc2n1Cc1ccccc1` (stereo not drawn) stands “inactive”; under `COc1ccc(C(=O)N[C@H](C(=O)Nc2nc3ccccc3[nH]2)C(C)C)cc1`, “inactive”. Under `C=C[S+]([O-])c1sc(Cl)c(N2CCOCC2)c1[N+](=O)[O-]` (stereo not drawn) stands 15 µM (active). On to `CSc1ccccc1NC(=O)c1cc(-c2cccnc2)nc2ccc(Br)cc12`, for which the Potency is 42.3 µM (active). As for `COc1cc(/C=N/NC(=O)c2ccccn2)cc2c1OCO2`, the Potency result was “inactive”. Under `C[C@H]1CN([C@@H](C)CO)S(=O)(=O)c2ccc(Br)cc2O[C@@H]1CN(C)Cc1ccccc1` stands 39.8 µM (active); under `Nc1nc(N)c2nc(-c3ccccc3)c(N)nc2n1`, “inactive”; under `O=S(=O)(NCC1CCN(Cc2ccccc2)CC1)c1ccccc1C(F)(F)F`, “inactive”. With `COC(C(=O)N/N=C(\C)CC(=O)Nc1ccc(N(C)C)cc1)c1ccccc1` (stereo not drawn), the Potency was 31.6 µM (active). Under `Cc1ccc(-n2c(N)c(C(=O)Nc3c(C)n(C)n(-c4ccccc4)c3=O)c3nc4ccccc4nc32)cc1` stands 21.2 µM (active); under `O=C(c1ccc(F)cc1)C(CN1CCOCC1)c1ccccc1` (stereo not drawn), 25.1 µM (active); under `CCc1cc2c(CN3CCN(C)CC3)cc(=O)oc2cc1O`, “inactive”. As to `O=C(CN1C(=O)NC2(CCCC2)C1=O)NNC(=O)c1ccccc1F`, the Potency result is “inactive”. Under `CN(Cc1ccccc1)c1ccc(C(CC(N)=O)NC(=O)Cc2ccc(Br)cc2)cc1[N+](=O)[O-]` (stereo not drawn) stands 35.5 µM (active). For the compound `COCCN(Cc1ccccc1)C(=O)c1cccc(S(=O)(=O)N2CCCc3ccccc32)c1`, the Potency result is “inactive”. With `O=C(CSc1nnc(NC(=O)c2ccco2)s1)NCc1ccc2c(c1)OCO2`, the Potency entry is “inactive”.

Turning to `Cc1ccc(N(CCC#N)C(=O)CCl)cc1C`, the Potency was 35.5 µM (active). For `CN1CCN(/C=N/c2nc3ccccc3nc2N2CCCC2)CC1` the value was “inactive”; for `CCc1ccccc1-n1c(C)nc2cc(C(=O)NCCc3ccc(Cl)cc3)ccc21`, 44.7 µM (active); for `CCOC(=O)c1c(-c2ccc(C)o2)csc1NC(=S)NC(=O)N(C)C`, 39.8 µM (active). Under `O=[N+]([O-])c1ccc(S(=O)(=O)c2ccccc2)nc1` stands 5.62 µM (active). With `COc1cc(/C=N/Nc2nc(-c3ccc(S(=O)(=O)N(C)C)cc3)cs2)ccc1O`, the Potency was 35.5 µM (active). With `Cc1ccc(-c2nc(C[S+]([O-])CC(=O)NC3CC3)c(C)o2)cc1` (stereo not drawn), the Potency entry was “inactive”. Take `O=C1OCCN1C(=O)[C@H]1[C@H](c2ccccc2)C(c2ccccc2)=NN1c1ccccc1`: the Potency entry was “inactive”. Take `CCOc1ncccc1C(=O)OCC(=O)NC(=O)NC(C)C`: the Potency result was “inactive”. Under `Cc1ccc2c(CN(C)Cc3cccc(Cl)c3)cc(=O)oc2c1C` stands “inactive”. As to `COc1ccc(C2c3[nH]c4ccccc4c3CCN2CCCn2cccn2)c(C)c1C` (stereo not drawn), the Potency result was “inactive”.

Turning to `O=C(Nc1ccc[n+](-c2nc3ccccc3nc2[N-]S(=O)(=O)c2ccccc2)c1)c1ccc(Cl)cc1`, the Potency is 11.2 µM (active).

Take `CC(=O)NCCNc1nc2c(-c3cccc(C(F)(F)F)c3)nnn2c2ccccc12`: the Potency result was “inactive”. For `COc1cc(Br)c(/C=C/c2ccc3cccc(O)c3n2)cc1OC` the value was 25.1 µM (active); for `CCCCNC(=O)CCN1N=C(c2ccccc2)CCC1=O`, “inactive”; for `Cc1nc(Nc2cccc(Cl)c2)c2oc3ccccc3c2n1`, “inactive”. For `COc1ccc(OC)c(S(=O)(=O)N2CCN(c3ccccc3)CC2)c1` the value was “inactive”. Take `O=S(=O)(Oc1ccc(Cl)cc1)c1cccc2cccnc12`: the Potency entry was “inactive”. Under `COc1ccc(C2=NN3C(C2)c2ccccc2OC3c2cccs2)cc1` (stereo not drawn) stands “inactive”; under `O=C(CCl)N1CCN(S(=O)(=O)c2ccc3c(c2)CCC3)CC1`, 8.91 µM (active).

Source of the values: ChEMBL document CHEMBL1201862, “PubChem BioAssay data set” (2004).
